In PubChem BioAssay AID686979 (National Center for Advancing Translational Sciences (NCATS), 2013):
“And” between values parts separate entries of the source, which are not always exact repeats. Equal values may be shown once. About 50,000 (12%) of roughly 420,000 compounds were called active. Another 26% or so got no clear call; they are omitted. The sample as a whole holds a higher share of actives than the screen did. Values without a mark were called inactive. Calls follow the shape of the dose curve; as a rule, active = well fitted inhibition curve with a large enough effect; inconclusive = small, poorly fitted or top-dose-only effect; inactive = flat fitted curve, though single readings scatter.

Assay: qHTS for Inhibitors of human tyrosyl-DNA phosphodiesterase 1 (TDP1): qHTS in cells in presence of CPT; also: nearly all actives have a fitted effect of over 55% in size
Conditions: chicken DT40 Tdp1-/-;hTDP1 cells + 20 nM CPT, ATP luminescence, 48 h; series mostly up to 46.2 µM; activity change, negative = growth inhibition: at the top concentration
Summary of the method: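 Cell growth measured by CellTiter-Glo luminescence after a minimum 48 h, 37 C compound exposure with 20 nM CPT in Tdp1-knockout DT40 cells stably expressing hTDP1, seeded 400/well; qHTS titration format.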
% is scaled to controls: 0 for no effect and ±100 for the full control effect; potency is read from the fitted curve at half-maximal effect.

| SMILES | activity change, negative = growth inhibition | Potency |
| --- | --- | --- |
| Nc1nc(CSc2nnnn2-c2ccccc2)nc(Nc2ccccc2)n1 | -16% |  |
| C(#CCN1CCOCC1)CCCN1CCOCC1 | -14% |  |
| O=C(Oc1cccc(C(=S)N2CCOCC2)c1)c1cccc(Cl)c1 | 2.82% |  |
| CCOC(=O)C1=C(C)NC(=S)NC1c1cccs1 (stereo not given) | 2.09% |  |
| Cc1ccc(S(=O)(=O)NC(=O)Nc2nc(-c3ccc(F)c(F)c3)cs2)cc1 | 4.32% |  |
| Cc1ccc2cc(CCNC(=O)c3c(-c4ccccc4Cl)noc3C)c(=O)[nH]c2c1 |  | 23.1 µM (active) |
| CCC(CC)C(=O)N1CCN(c2cccc(C)c2C)CC1 |  | 14.6 µM (active) |
| OCC(O)C1OCOC(C(O)CO)C1O (stereo not given) | 0.303% |  |
| O=C1CSC(=S)N1c1ccc(Cl)c(Cl)c1 | -13.3% |  |
| O=C(O)Cn1c(Cc2ccccc2)nc2ccccc21 | 32.8% |  |
| COC(=O)c1cc(OCC(=O)NC2CCCc3ccccc32)cc(C(=O)OC)c1 (stereo not given) | 2.26% |  |
| Cn1c2ccccc2c2cc(/C=C(\NC(=O)c3ccccc3)C(=O)NCC(=O)O)ccc21 | 7.78% |  |
| Cc1ccc(-n2c(SCC(=O)Nc3ncc(Cl)cc3Cl)nc3ccccc32)cc1 |  | 14.6 µM (active) |
| CCOC(=O)c1sc(NC(=O)C(CC)Sc2nccn2C)nc1C (stereo not given) | -15.4% |  |
| CC(C)c1cc(NCc2ccccn2)n2c(nc3ccccc32)c1C#N |  | 5.8 µM (active) |
| Cc1nn(-c2ccccc2)c(C)c1/C=N/NC(=O)CSc1nc2ccccc2c(=O)n1-c1ccccc1 |  | 16.4 µM (active) |
| CC(C)(C)NC(=O)C(=O)NN=C1CCCCCCC1 | 8.31% |  |
| O=C(CC1SC(N2CCOCC2)=NC1=O)Nc1ccccc1F (stereo not given) | 5.5% |  |
| CCOC(=O)C1CCCN(C(=O)c2ccc(N(C)C)cc2)CC1 (stereo not given) | -17.9% |  |
| CC(=O)c1nn(-c2ccc(C)cc2)cc1C(=O)c1cccc(Br)c1 | -1.68% |  |
| CSc1ccc(CNC(=O)c2ccc(NC(=O)C3=CSCCO3)cc2)cc1 | -10.5% |  |
| Oc1cc2c(cc1O)CN(C(=S)NCCc1ccc(Cl)cc1)CCC2 |  | 13.3 µM (active) and 7.08 µM (active) |
| C#CCOCCOCCOCCNc1nc(N2CCN(C(=O)C([C@@H](C)CC)n3cc(C(N)COC(=O)C(F)(F)F)nn3)CC2)nc(N2CCN(C(=O)[C@H](CCCCN)n3cc(C(N)CC(C)C)nn3)CC2)n1 (stereo not given in full) | -11.4% |  |
| NS(=O)(=O)c1cc(C(=O)OCC(=O)NNC(=O)c2ccccc2)ccc1Cl | 4.84% |  |
| Cc1ccc(-c2noc(CSc3nnnn3-c3ccccc3)n2)cc1 | -3.52% |  |

| SMILES | activity change, negative = growth inhibition | Potency |
| --- | --- | --- |
| Cc1noc(C)c1S(=O)(=O)N(C)C[C@H]1OCCCC[C@@H](C)Oc2ccc(NC(=O)CCCN(C)C)cc2C(=O)N([C@H](C)CO)C[C@@H]1C | -18.5% |  |
| Cc1ccc(S(=O)(=O)N[C@@H](Cc2ccccc2)C(=O)N2CCC(C(=O)N[C@H](C(=O)O)C(C)O)CC2)cc1 (stereo not given in full) | 9.5% |  |
| Nc1ccc(C(=O)N2CCN(S(=O)(=O)c3ccc(Cl)cc3)CC2)cc1[N+](=O)[O-] | -66.4% |  |
| Nn1c(SCC(=O)Nc2ccc3c(c2)CCC3)nnc1C1CC1 | 4.68% |  |
| COc1ccc(S(=O)(=O)N2CCC(C(=O)NCCC(=O)NCCc3cccc(F)c3)CC2)cc1 | -23.3% |  |
| COc1ccccc1C(=O)COC(=O)COc1ccc(C#N)cc1 | 5.69% |  |
| CCOC(=O)C1=CCC(c2ccc(F)cc2)N(S(=O)(=O)c2ccc(C)cc2)C1 (stereo not given) |  | 16.4 µM (active) |
| Cc1ccc(NC(=O)COC(=O)C2C3CC4OC(=O)C2C4C3)cc1Cl (stereo not given) | -23.4% |  |
| COc1cc2c(=O)n(C)c3ccccc3c2cc1OC |  | 13 µM (active) |
| COc1ccc(/C=N/NC(=O)c2ccncc2)cc1CN1CCCc2ccccc21 | -7.33% |  |
| CN(C)c1cc[n+](Cc2ccccc2)cc1 |  | 0.58 µM (active) |
| Cc1cc(NC(C)C)n2c(nc3ccccc32)c1C#N | 2.8% |  |
| CCN(CC)c1ccc(NC(=O)CN2C(=O)c3cccnc3Oc3ccc(Cl)cc32)c(C)c1 |  | 9.2 µM (active) |
| COC(=O)COc1ccc(C2NC(=O)NC(C)=C2C(=O)NCc2ccccc2)cc1OC (stereo not given) | 7.4% |  |
| Cc1ccc(S(=O)(=O)NC(=O)c2cccc(C)c2)cc1 | 10.9% |  |
| CCN1CCN(C(=O)CN(C)S(=O)(=O)c2ccc3ccccc3c2)CC1 | -28.4% |  |
| CC(=O)NC(=S)Nc1ccc(NC(=S)NC(=O)c2ccc([N+](=O)[O-])cc2)cc1 | 18.6% |  |
| NNc1cccc(C=Cc2ccccc2)cc1=O |  | 2.06 µM (active) |
| C/C(Cc1ccccc1)=N\NC(=O)CNC(=O)c1ccccc1Cl | -4.25% |  |
| COc1ccc(NC(=O)CN2C(=O)NC(C)(c3ccccc3)C2=O)cn1 (stereo not given) | -5.76% |  |
| CCc1nc2ccc(C(=O)N(C)Cc3ccco3)cn2c1N(C)C(=O)Cc1ccccc1 | -1.23% |  |
| CCOC(=O)c1ccc(NC(=O)CC2C(=O)N(c3cccc(OC)c3)C(=O)N2C2CCCCC2)cc1 (stereo not given) |  | 20.6 µM (active) |
| C/C(Cc1ccccc1)=N\NC(=O)CNC(=O)c1cccc(Br)c1 | 0.991% |  |
| Cc1ccc(NC(=O)N2CCSc3ccccc32)cc1 | -18.4% |  |
| CC(C)(C)C(=O)OCc1nc(-c2ccc(O)c(O)c2)cs1 |  | 6.51 µM (active) |

| SMILES | activity change, negative = growth inhibition | Potency |
| --- | --- | --- |
| CC1(C)CC(N2CCN(C(c3ccccc3)c3ccccc3)CC2)=CC(=[N+]2CCCCC2)C1 |  | 0.164 µM (active) |
| Cc1cc(=O)n2nc(N3CCC(C(=O)Nc4c(F)c(F)c(F)c(F)c4F)CC3)sc2n1 | 5.78% |  |
| COc1ccc(NC(=O)N(C)C[C@H]2Oc3ccc(NC(=O)C4CC4)cc3C(=O)N([C@H](C)CO)C[C@@H]2C)cc1 | 4.69% |  |
| Nc1scc[n+]1Cc1cccc2cccnc12 | 4.35% |  |
| O=C(O)C(O)[C@@](O)(Cc1ccc(O)cc1)C(=O)O (stereo not given in full) | -10.6% |  |
| COc1cc(=O)[nH]c(=O)n1C(=O)Cc1ccccc1 |  | 13 µM (active) |
| O=C(NCc1ccc(Cl)cc1)C1CCN(S(=O)(=O)c2cccs2)CC1 |  | 11.6 µM (active) |
| O=C(O)CSc1nccc2ccccc12 |  | inactive |
| COc1ccc(/C=C/c2c(-c3cccc(C)c3)oc3ccc(-c4ccc5c(c4)OCO5)cc23)cc1 | -16.4% |  |
| COc1ccc(C(=O)COC(=O)c2c(C)noc2C)cc1Cl | -17.5% |  |
| CCc1nccn1S(=O)(=O)c1cccc([N+](=O)[O-])c1 | 5.21% |  |
| CSCCNC(=O)c1ccc2nc(Cc3ccccc3F)oc2c1 | 1.45% |  |
| O=C(c1cccc(F)c1)N1CCC2(CCCN(Cc3ccncc3)C2)CC1 | -20.6% |  |
| COc1cc(C=NNC(=O)c2cccnc2)ccc1OC(=O)c1ccccc1F | 7.47% |  |
| C/C(=N\NC(=O)c1cccc([N+](=O)[O-])c1)c1cccnc1 | 3.86% |  |
| Cc1ccc(C)c(N2CCN(C(=O)CN3C(=O)COc4ccc(S(=O)(=O)N5CCCCCC5)cc43)CC2)c1 |  | 16.4 µM (active) |
| O=NN(CCCl)C(=O)NCCc1cccc[n+]1[O-] | -1.12% |  |
| COc1ccc(C(=O)NCCn2nc(C)cc2C)cc1OC1CCN(C(C)=O)CC1 | -1.37% |  |
| COCCSc1nnc(NC(=O)c2cc(OC)c(OC)cc2[N+](=O)[O-])s1 | -7.44% |  |
| CCn1c2ccccc2c2nnc(N3CCN(c4cc(C)ccc4C)CC3)nc21 | -9.5% |  |
| C[C@H](CO)N1C[C@H](C)[C@@H](CN(C)C(=O)c2cnccn2)Oc2ncc(Br)cc2C1=O | -4.57% |  |
| COC(=O)Cc1ccc(OCC(=O)NC2CCCC2)cc1 | 0.687% |  |
| COc1ccc(-c2nc(SCC(=O)N3CCCC3)n[nH]2)cc1 | -4.75% |  |
| CC1CCN(CC(=O)Nc2nccs2)CC1 | -24.2% |  |
| CCCOc1ccc(F)cc1-c1cc(C(=O)NCc2ccc(F)cc2)[nH]n1 |  | 14.6 µM (active) |

| SMILES | activity change, negative = growth inhibition | Potency |
| --- | --- | --- |
| O=C(NN=CC=Cc1ccccc1)C(O)C(O)C(=O)NN=CC=Cc1ccccc1 (stereo not given) | 13.1% |  |
| COc1ccccc1C(=O)Nn1cnnc1 | 21.2% |  |
| COc1ccccc1/C=N/N1CCN(Cc2ccccc2Cl)CC1 | 11.4% |  |
| O=C(Cn1cc(SCc2cccc(Cl)c2)c2ccccc21)N1CCCCC1 |  | 18.4 µM (active) |
| O=C1c2cccnc2C(=O)N1Cc1cccs1 | 12.8% |  |
| N#CCSc1ccccc1NC(=O)CN1C(=O)NC(CCc2ccccc2)C1=O (stereo not given) | 3.98% |  |
| O=C(O)C1CCCN1c1nc(Cl)ccc1[N+](=O)[O-] (stereo not given) | 7.86% |  |
| COc1cc(OC)c(NC(=O)c2cnc(N3CCCC3)nc2C)cc1Cl | -13.5% |  |
| O=C(c1cc(S(=O)(=O)N2CCOCC2)ccc1Cl)N1CCOCC1 | 11% |  |
| CN(C(=O)c1c(Cl)cnn1C)C12CC3CC(CC(C3)C1)C2 |  | inactive |
| COc1ccccc1C(=O)Nc1cccc(C(=O)N2CCOCC2)c1 | 9.81% |  |
| C=CCn1c(COc2cccc3cccnc23)nnc1SCC(=O)OC | -14.3% |  |
| O=C(NC(=S)NC1CCSC1=O)c1ccccc1F (stereo not given) | 5.66% |  |
| COc1ccc(-n2c(=O)c3sc4ccccc4c3n(CC(=O)Nc3cccc(C)c3)c2=O)cc1 | -11.5% |  |
| CCNc1ncc2nc(CCc3ccccc3)c(=O)n(-c3ccc(OC)cc3)c2n1 | 9.73% |  |
| Cc1nc2ccc(S(=O)(=O)NC(C(=O)NCc3ccccc3Cl)C(C)C)cc2s1 (stereo not given) | 4.06% |  |
| CN(C)c1nnnn1-c1ccc(Cl)cc1 | 0.0585% |  |
| CCOC(=O)c1c(S(=O)(=O)N2CCCC(C(=O)NCc3cccc(C)c3)C2)c(C)n(C)c1C (stereo not given) | -6.53% |  |
| CCN1CCN(C(C(=O)NC2CCCC2)c2cc3c(cc2[N+](=O)[O-])OCO3)CC1 (stereo not given) | -1.98% |  |
| CS(=O)(=O)N(Cc1ccccc1Cl)c1ccc(C(=O)NCc2cccnc2)cc1 |  | 23.1 µM (active) |
| CCOC(=O)CCNC(=O)N1CCCC(C(=O)c2ccccc2SC)C1 (stereo not given) | 1.59% |  |
| COc1ccc(NC(=O)CC2C(=O)OCC3CCCCN32)cc1Cl (stereo not given) | 3.07% |  |
| COc1ccc(OC)c(C(O)c2nc3ccccc3n2C)c1 (stereo not given) | 5% |  |
| CCOC(=O)c1cnc2nc(SCc3ccccc3Cl)[nH]n2c1=O | -4.22% |  |
| Cc1cc(-c2ccc(S(=O)(=O)N3CCN(c4cccc(C(F)(F)F)c4)CC3)s2)on1 | -22.2% |  |
